Measured values from PubChem BioAssay AID1159580 (chemical genetic matrix, 2015).
The whole screen tested about 5,500 compounds, of which about 2,000 (36%) were called active. About 18% were inconclusive and are not listed. Rule as the data show it: active = normalized growth mostly below about 0.91 (no sharp cut-off); inconclusive = no clear call, values can overlap the other calls; inactive = mostly above about 0.92. The list shows a part of the results.

Experiment: chemical genetic growth profiling, strain panel (AID 1159580);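 also: tested at 20 µM; growth read once vehicle control cultures reached saturation at 30 °C; 1 = growth at the plate median or of vehicle wells; lower values mean less growth of the strain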
Settings: S. cerevisiae deletion strains, growth OD
[1] = locus YDL101C, strain DUN1, hits give low values
[2] = locus YHR030C, strain SLT2, hits give low values
[3] = locus YAR019C, strain CDC15, hits give low values
[4] = locus YBL105C, strain PKC1, hits give low values
[5] = locus YBR135W, strain CKS1, hits give low values
[6] = locus YBR136W, strain MEC1, hits give low values
[7] = locus YBR160W, strain CDC28, hits give low values
[8] = locus YDL017W, strain CDC7, hits give low values
[9] = locus YDL028C, strain MPS1, hits give low values
[10] = locus YDL108W, strain KIN28, hits give low values
[11] = locus YDL132W, strain cdc53, hits give low values
[12] = locus YDL214C, strain PRR2, hits give low values
[13] = locus YDR052C, strain DBF4, hits give low values
[14] = locus YDR054C, strain cdc34, hits give low values
[15] = locus YDR226W, strain ADK1, hits give low values
[16] = locus YDR477W, strain SNF1, hits give low values
[17] = locus YER123W, strain YCK3, hits give low values
[18] = locus YER133W, strain GLC7, hits give low values
[19] = locus YFL009W, strain cdc4, hits give low values
[20] = locus YFL029C, strain CAK1, hits give low values
[21] = locus YFR003C, strain YPI1, hits give low values
[22] = locus YFR019W, strain FAB1, hits give low values
[23] = locus YFR028C, strain CDC14, hits give low values
[24] = locus YGR040W, strain KSS1, hits give low values
[25] = locus YGR052W, strain FMP48, hits give low values
[26] = locus YGR092W, strain DBF2, hits give low values
[27] = locus YHR079C, strain IRE1, hits give low values
[28] = locus YHR082C, strain KSP1, hits give low values
[29] = locus YHR205W, strain SCH9, hits give low values
[30] = locus YIL147C, strain SLN1, hits give low values
[31] = locus YJL095W, strain BCK1, hits give low values
[32] = locus YJL128C, strain PBS2, hits give low values
[33] = locus YJL157C, strain FAR1, hits give low values
[34] = locus YJR016C, strain ILV3, hits give low values
[35] = locus YJR066W, strain TOR1 (second series), hits give low values
[36] = locus YJR066W, strain TOR1, hits give low values
[37] = locus YKL048C, strain ELM1, hits give low values
[38] = locus YKL067W, strain YNK1, hits give low values
[39] = locus YKL101W, strain HSL1, hits give low values
[40] = locus YKL193C, strain SDS22, hits give low values
[41] = locus YKL203C, strain TOR2, hits give low values
[42] = locus YLR113W, strain HOG1, hits give low values
[43] = locus YLR133W, strain CKI1, hits give low values
[44] = locus YLR403W, strain SFP1, hits give low values
[45] = locus YML070W, strain DAK1, hits give low values
[46] = locus YMR001C, strain CDC5, hits give low values
[47] = locus YMR205C, strain PFK2 (second series), hits give low values
[48] = locus YMR277W, strain FCP1, hits give low values
[49] = locus YNL006W, strain LST8, hits give low values
[50] = locus YNL020C, strain ARK1, hits give low values
[51] = locus YNL161W, strain CBK1, hits give low values
[52] = locus YNL183C, strain NPR1, hits give low values
[53] = locus YNL207W, strain RIO2, hits give low values
[54] = locus YNL222W, strain SSU72, hits give low values
[55] = locus YNL307C, strain MCK1 (second series), hits give low values
[56] = locus YOL078W, strain AVO1, hits give low values
[57] = locus YOL136C, strain PFK27, hits give low values
[58] = locus YOR061W, strain CKA2, hits give low values
[59] = locus YOR119C, strain RIO1, hits give low values
[60] = locus YOR231W, strain MKK1, hits give low values
[61] = locus YOR329C, strain SCD5, hits give low values
[62] = locus YPL031C, strain PHO85, hits give low values
[63] = locus YPL153C, strain RAD53, hits give low values
[64] = locus YPL204W, strain HRR25, hits give low values
[65] = locus YPL209C, strain IPL1, hits give low values
[66] = locus YPL256C, strain CLN2, hits give low values
[67] = locus YPR025C, strain CCL1, hits give low values
[68] = locus YPR106W, strain ISR1, hits give low values
[69] = locus YPR111W, strain DBF20, hits give low values
[70] = strain NNK1, hits give low values
[71] = strain TSCII, hits give low values

Measured: normalized growth

CC(C)(C)C(=O)NC(=S)Nc1cccc(C(F)(F)F)c1
inactive: locus YBR229C, strain ROT2, hits give low values 0.989 | [1] 0.984 | locus YDR150W, strain NUM1, hits give low values 0.91 | locus YEL061C, strain CIN8, hits give low values 0.944 | locus YGR078C, strain PAC10, hits give low values 0.959 | locus YGR229C, strain SMI1, hits give low values 0.959 | locus YHR087W, strain rtc3, hits give low values 0.99 | locus YJL187C, strain SWE1, hits give low values 0.987 | locus YJR043C, strain POL32, hits give low values 0.957 | locus YJR075W, strain HOC1, hits give low values 0.977 | locus YLR058C, strain SHM2 (second series), hits give low values 0.966 | locus YMR219W, strain ESC1, hits give low values 0.978 | locus YMR263W, strain SAP30, hits give low values 0.953 | locus YNL153C, strain GIM3, hits give low values 0.955 | locus YNL322C, strain KRE1, hits give low values 0.984
active: locus YAL013W, strain DEP1, hits give low values 0.925 | locus YDL134C, strain PPH21, hits give low values 0.804 | [2] 0.527 | locus YLR039C, strain RIC1, hits give low values 0.401 | locus YLR085C, strain ARP6, hits give low values 0.397 | locus YLR262C, strain YPT6, hits give low values 0.474 | locus YML094W, strain GIM5, hits give low values 0.846 | locus YNL298W, strain CLA4 (second series), hits give low values 0.676 | locus YNR030W, strain Alg12, hits give low values 0.722 | locus YOL006C, strain TOP1, hits give low values 0.238 | locus YPL055C, strain LGE1, hits give low values 0.785 | locus YPL241C, strain CIN2, hits give low values 0.755 | locus YPR135W, strain CTF4, hits give low values 0.569

FC(F)(F)c1cccc(NC(=S)Nc2ccccc2)c1
inactive: [3] 0.983 | [4] 0.98 | [5] 0.975 | [6] 0.979 | [7] 0.981 | [8] 0.987 | [9] 0.98 | [1] 0.989 | [10] 0.978 | [11] 0.966 | [12] 0.949 | [13] 0.996 | [14] 0.982 | [15] 0.98 | [16] 0.954 | [17] 0.96 | [18] 0.958 | [19] 0.973 | [20] 0.983 | [21] 0.982 | [22] 0.962 | [23] 0.967 | [24] 0.941 | [25] 0.974 | [26] 0.883 | [2] 1 | [27] 1.04 | [28] 1 | [29] 0.951 | [30] 0.977 | [31] 0.882 | [32] 0.959 | [33] 0.941 | [34] 0.968 | [35] 0.897 | [36] 0.989 | [37] 1 | [38] 0.961 | [39] 0.955 | [40] 0.973 | [41] 0.995 | [42] 0.962 | [43] 0.947 | [44] 0.899 | [45] 0.966 | [46] 0.98 | [47] 0.991 | [48] 0.97 | [49] 0.985 | [50] 0.974 | [51] 0.981 | [52] 1 | [53] 0.967 | [54] 0.981 | [55] 0.896 | [56] 0.967 | [57] 0.95 | [58] 0.952 | [59] 1.02 | [60] 0.95 | [61] 0.989 | [62] 0.952 | [63] 0.954 | [64] 0.934 | [65] 0.978 | [66] 1.1 | [67] 0.982 | [68] 0.987 | [69] 0.969 | [70] 0.982 | [71] 0.975

O=C(NC(=S)Nc1cccc(C(F)(F)F)c1)c1ccc2nonc2c1
inactive: [3] 0.956 | [4] 0.968 | [5] 0.93 | [6] 0.952 | [7] 0.96 | [8] 0.96 | [9] 0.952 | [1] 0.957 | [10] 0.957 | [11] 0.967 | [12] 0.973 | [13] 0.978 | [14] 0.94 | [15] 0.957 | [16] 0.896 | [17] 0.971 | [18] 0.95 | [19] 0.944 | [20] 0.961 | [21] 0.96 | [22] 1 | [23] 0.944 | [24] 0.907 | [25] 1.04 | [26] 0.989 | [27] 0.949 | [28] 0.912 | [29] 0.907 | [30] 0.952 | [31] 0.778 | [32] 0.978 | [33] 0.974 | [34] 0.93 | [35] 0.938 | [36] 0.838 | [37] 0.968 | [38] 0.979 | [39] 0.956 | [40] 0.953 | [41] 0.972 | [43] 0.966 | [44] 0.968 | [45] 0.953 | [46] 0.957 | [47] 0.959 | [48] 0.953 | [49] 0.961 | [50] 0.962 | [51] 0.954 | [52] 0.852 | [53] 0.962 | [54] 0.947 | [55] 0.974 | [56] 0.953 | [57] 0.991 | [58] 0.967 | [59] 1.02 | [60] 0.863 | [61] 0.969 | [62] 0.912 | [63] 0.905 | [64] 0.936 | [65] 0.945 | [67] 0.951 | [68] 0.973 | [69] 0.936 | [70] 0.954 | [71] 0.939
active: [2] 0.774 | [42] 0.713 | [66] 0.831
